# From the supplement of paper PMC10105736
# Values without a mark were called inactive.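 How the source made its calls: active = MAPPIT score above the 99th percentile of random reference set scores in the same batch; inactive = at or below it.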
# B1: corto (protein)
# chain: MTMAACYANYDMSSLSHGMSALSALQQQQQQQQQQHSQTQQQHHHQQQQQHMYHAAVAAHQQQLLQQQQQQQHHRHHHQPANTSSSSNSRHSHAAATQTQVAAAVANSRQQQQQQQQQQQQQQQQQTASSNSNAAPAPSPQKDYSIPLHVDCSVEYELPNQPKPPAGQRVEPLLMIHPCYFRKMESQRRSPFVNNMHATARAVSSSSLSSGAALGGGGSGAAVATAPSSSAARRGARAATSAQQQQQQQQRYQQQQQQLRQQHQQMSQMSQQAHYPQQQSSLVRQHQQQQQQQQQQQRASSNQSQRQSQSQSQSQSHAANSAAAAAAQASIAAAAAGQWDQLAALAARTALTPHHMLHPHSHYAAKGSGGGAGGGKRDAMISGSYGQTAVASGKLQQSQVQQQQPQQQQQHCLPPPPWDATSMLMDRSPMATVPSNYQAGPDTNPMRLYSATPTAGAASGGSASVGGGGAVSGAGATGAVNTATDKLSGKYRQYLRSQRMHPYAAAASLNLAAAAAAAGQTSFVPFSSAATAVAATPTFQHLPQISCYNV
# B2: Lsm12a (protein)
# chain: MAAAAASAVNAVNDCFSIGSTVVCTTCFNEEVEGEVLAFDHNTKMLILKCRSKSTEELSDIYAMNLSLCSNVQVIKECNGNFDDPQKLNLEQVKMRLRKTVERRQDYLKSKNADVSPEAQELYRAIAKQYGYNEVSWQGLNIQILNEVTISPPYRVDNVVSSSNNETSCNYIKRIIKQFFNTRPSPVPESGAAASTSSPSVSPTSSSLASGSPVPAN
# B3: cpb (protein)
# chain: MSEMQMDCALDLMRRLPPQQIEKNLIDLIDLAPDLCEDLLSSVDQPLKIAKDKEHGKDYLLCDYNRDGDSYRSPWSNSYYPPLEDGQMPSERLRKLEIEANYAFDQYREMYYEGGVSSVYLWDLDHGFAAVILIKKAGDGSKMIRGCWDSIHVVEVQEKTTGRTAHYKLTSTAMLWLQTNKQGSGTMNLGGSLTRQQEQDANVSESSPHIANIGKMVEEMENKIRNTLNEIYFGKTKDIVNGLRSTQSLADQRQQAAMKQDLAAAILRRNVKPESN
# B4: PrBP (protein)
# chain: MGSDDQSAGDRIQKGFQINYMILRDADSGKIIWQENKDFSAPDQEHEARVPVKILDMRAVSREINFSTIESMENFRLDQKVLFKGRIMEEWFFEMGFVGANTTNTWQSTIEAAPESQMMPAKVLNGNVTIQTSFYDNETLITKSVVRLYYI
# B5: Ssrp (protein)
# chain: MTDSLEYNDINAEVRGVLCSGRLKMTEQNIIFKNTKTGKVEQISAEDIDLINSQKFVGTWGLRVFTKGGVLHRFTGFRDSEHEKLGKFIKAAYSQEMVEKEMCVKGWNWGTARFMGSVLSFDKESKTIFEVPLSHVSQCVTGKNEVTLEFHQNDDAPVGLLEMRFHIPAVESAEEDPVDKFHQNVMSKASVISASGESIAIFREIQILTPRGRYDIKIFSTFFQLHGKTFDYKIPMDSVLRLFMLPHKDSRQMFFVLSLDPPIKQGQTRYHYLVLLFAPDEETTIELPFSEAELRDKYEGKLEKEISGPVYEVMGKVMKVLIGRKITGPGNFIGHSGTAAVGCSFKAAAGYLYPLERGFIYIHKPPLHIRFEEISSVNFARSGGSTRSFDFEVTLKNGTVHIFSSIEKEEYAKLFDYITQKKLHVSNMGKDKSGYKDVDFGDSDNENEPDAYLARLKAEAREKEEDDDDGDSDEESTDEDFKPNENESDVAEEYDSNVESDSDDDSDASGGGGDSDGAKKKKEKKSEKKEKKEKKHKEKERTKKPSKKKKDSGKPKRATTAFMLWLNDTRESIKRENPGIKVTEIAKKGGEMWKELKDKSKWEDAAAKDKQRYHDEMRNYKPEAGGDSDNEKGGKSSKKRKTEPSPSKKANTSGSGFKSKEYISDDDSTSSDDEKDNEPAKKKSKPPSDGDAKKKKAKSESEPEESEEDSNASDEDEEDEASD
# B6: dgt6 (protein)
# chain: MDRTIIAPWKAEEKEQSEKLHRKLQGLALVHPLPDELRKLIAWDMFLKPNQVAFVHVMHYLFRLLDPAEFKRRFFWPITDKKSEANFRSSTVEYLKHLNEKHQLHWANIKSYLVVMPGGMRFINFLLEFVGFVIQELIKQREKSLGLEAGTPNVSAKVMARQNAVMKEYASSYVVNLEENTALLRDKTQKIRRLMADLSADMGVPEEQLADDGFLDEFEATAALGVERVITQPTERKFDLEASLCGLKEAIDLFQVKQAENNQSKEAVEKALRGMRVLFDCDAVTEGDFYDPLGASKMDALLNGFNRISGTIAEQLDANDHYNESNAFVTTDLQALRVELSQSEVQLNNLLKKLNEPSKKDKGSANASGSARVQTLQPATPRFESVISSKFVSTPPIRIDMGGGGGRNAPVRLALQDDFNGKQFDALSNSLLAPAPPRSARKLKALDQSTGIDLNGTLNRSKINDPMQMLRTIHKNTSKVKAAPQANLSSLGSKWKQMQASFGFDEAPVPGAAVISPQTSPTDPSDPFTPLSGSECTRIERIPRTSENNTSLIAKSAAVIKVLEVSRNVLNLSTSPSGRLDALVPHTESHQQDVAPRLQLNDRTINDSLQLDPDFNIENDKNAFNVSHKFDFDQIGGEDDLQNISDSVLKDIIF
# Tests used:
# Experiment in all cases: MAPPIT interaction score (arbitrary units); higher = stronger binary interaction signal, active = hit call of the paper
# corto = conditions: pair source set: Lit-BM-16
# dimm = conditions: MAPPIT configuration: N-N; pair source set: DPIM
# cpa = conditions: MAPPIT configuration: N-N; pair source set: Lit-BM-16
# dnd = conditions: MAPPIT configuration: N-N; pair source set: screen_2
# dre4 = conditions: MAPPIT configuration: N-N; pair source set: Lit-BM-16
# dgt4 = conditions: MAPPIT configuration: N-N; pair source set: Lit-BM-16
# 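Further: HEK293T cells with Epo stimulation, STAT-responsive firefly luciferase reporter, fold induction versus unstimulated cells divided by the larger fold induction of two negative controls lacking either bait or prey.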
binder,measurement,setting,value
B1,MAPPIT interaction score,corto; MAPPIT configuration: N-C,0.538
same,MAPPIT interaction score,corto; MAPPIT configuration: N-N,0.215
B2,MAPPIT interaction score,dimm,-0.17
B3,MAPPIT interaction score,cpa,3.35 (active)
B4,MAPPIT interaction score,dnd,4.87 (active)
B5,MAPPIT interaction score,dre4,0.764
B6,MAPPIT interaction score,dgt4,4.71 (active)
